In PubChem BioAssay (EPA / NIEHS):
Inconclusive results are not listed. The source made the active and inactive calls. Rule for the calls: active = hit-call score of the fitted dose curve at least 0.9, where 1 is the maximum; inconclusive = response in the unintended direction; inactive = score below 0.9.

Each molecule was assayed on Cytochrome P450 2C19 (Homo sapiens) (UniProt P33261) (assay: CLD_CYP2C19_48hr: CellzDirect (CLD) Gene Expression Assay for xenobiotic metabolism (CYP2C19) at 48 hours (AID 2283700);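 note: fitted upward so actives raise CYP2C19 mRNA above the 0.2% DMSO vehicle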).
Chain of Cytochrome P450 2C19 (Homo sapiens) (P33261 whole entry, looked up): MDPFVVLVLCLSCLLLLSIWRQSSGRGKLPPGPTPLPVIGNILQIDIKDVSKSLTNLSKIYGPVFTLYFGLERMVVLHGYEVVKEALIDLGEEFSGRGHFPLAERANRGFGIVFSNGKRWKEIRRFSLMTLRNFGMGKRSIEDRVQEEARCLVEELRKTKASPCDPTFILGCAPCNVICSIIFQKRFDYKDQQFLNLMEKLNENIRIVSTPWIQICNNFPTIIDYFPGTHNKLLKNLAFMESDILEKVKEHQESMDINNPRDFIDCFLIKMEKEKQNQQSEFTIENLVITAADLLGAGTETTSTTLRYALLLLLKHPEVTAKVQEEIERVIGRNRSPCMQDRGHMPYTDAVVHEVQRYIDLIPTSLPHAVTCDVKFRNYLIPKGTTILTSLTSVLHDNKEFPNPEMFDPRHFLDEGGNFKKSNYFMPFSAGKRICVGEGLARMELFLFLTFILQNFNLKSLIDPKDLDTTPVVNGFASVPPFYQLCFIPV
Method: CLD_48hr is a cell-based, multiplexed-readout assay that uses hepatocyte, a human liver primary cell, with measurements taken at 48 hours after chemical dosing in a 96-well plate.CLD_CYP2C19_48hr is one of 16 assay component(s) measured or calculated from the CLD_48hr assay. It is designed to make measurements of mRNA induction, a form of inducible reporter, as detected with chemiluminescence signals by Quantitative Nuclease Protection Assay (qNPA) technology.Data from the assay component CLD_CYP2C19_48hr was analyzed at the endpoint, CLD_CYP2C19_48hr, in the positive analysis fitting direction relative to DMSO as the negative control and baseline of activity. Using a type of inducible reporter, gain-of-signal activity can be used to understand changes in the reporter gene as they relate to the gene CYP2C19. Furthermore, this assay endpoint can be referred to as a primary readout. To generalize the intended target to other relatable targets, this assay endpoint is annotated to the cyp intended target family, where subfamily is xenobiotic metabolism.
Human hepatocyte cultures were treated daily for two consecutive days with fresh dosing solutions containing appropriate concentrations of the 320 ToxCast chemicals (chemical identities were blinded to CellzDirect and other ToxCast collaborators), vehicle control (0.2% DMSO), and positive control inducers as summarized in Table 1. Due to the large number of treatment groups and chemicals examined, the ToxCast chemicals were divided into two groups (spanning two independent cultures of hepatocytes from separate donor preparations (Hu778: ToxCast plates 1 and 2; Hu776: ToxCast plates 3 and 4). Each preparation of human hepatocyte cultures was treated with respective vehicle control, medium only control, set of six positive controls/reference chemicals for the five hepatic receptor pathways, and a subset of eight of the ToxCast chemicals (indoxacarb, pyrithiobac-sodium, norflurazon, cyhalofop-butyl, methomyl, thiram, acetochlor, and propiconazole). These replicate data, coupled with internal replicates designed within the blinded ToxCast chemical library, provided additional data to evaluate interindividual differences between hepatocyte preparations and their potential impact on chemical profiles.Cell morphology and integrity were evaluated using phase-contrast microscopy as an indicator of hepatocyte cell health (Tyson & Green, 1987). Cultures for each treatment group (i.e., media, vehicle [0.2% DMSO], positive control inducers [multiple concentrations], and the ToxCast chemicals [multiple concentrations]) were observed and cell morphology was assessed relative to vehicle control cultures at each harvest time point (0, 6, 24, or 48 h). […] Images were evaluated at the conclusion of the study to assess changes in cell integrity and account for the effects of chemical exposure on uncharacteristic changes in concentration-dependent gene expression profiles. The results from these determinations of apparent cytotoxicity were annotated (yes/no) alongside the corresponding qNPA data for reference.At the conclusion of each treatment period, hepatocyte cultures (96-well) were washed with 1 volume of HBSS, lysed by addition of 25 ul ArrayPlate lysis buffer (HTG, Tucson, AZ), and 70 ul/well of Denaturation Oil, denatured by incubation at 95C for 10 min, and frozen at approximately -70C until analysis by nuclease protection assay (qNPA) (Roberts et al., 2007). For qNPA analysis, cell lysates were thawed at 50C for approximately 30 min, qNPA probes were added, and samples were incubated at 95C for 10 min to begin the detection process by denaturing the target RNA, dissociating the duplexes and secondary structure hybridization. At the conclusion of the hybridization period, S1 nuclease reagent was added to each sample to digest all nonprotected nucleotides at 50C for 60-90 min. […]

Compound	outcome
CCOP(=O)(OCC)Oc1cc(C)nc(C(C)C)n1	inactive
CCCCOC(=O)[C@@H](C)Oc1ccc(Oc2ccc(C#N)cc2F)cc1	inactive
CC1(C(=O)Nc2ccc(O)c(Cl)c2Cl)CCCCC1	inactive
C[N+]1(C)CCCCC1	inactive
Cc1nn(-c2cc(NS(C)(=O)=O)c(Cl)cc2Cl)c(=O)n1C(F)F	inactive
CC(Oc1cccc(Cl)c1)C(=O)O (stereo not given)	inactive
CN(C)NC(=O)CCC(=O)O	inactive
C#CC(C)(C)NC(=O)c1cc(Cl)cc(Cl)c1	inactive
COc1cc(OC)nc(Sc2cccc(Cl)c2C(=O)O)n1	inactive
CC(C1CC1)C(O)(Cn1cncn1)c1ccc(Cl)cc1 (stereo not given)	inactive
CC(C)=CC1C(C(=O)OCN2C(=O)C3=C(CCCC3)C2=O)C1(C)C (stereo not given)	inactive
CCCOc1nn(C(=O)NS(=O)(=O)c2ccccc2C(=O)OC)c(=O)n1C	inactive
CNC(=O)ON=C(SC)C(=O)N(C)C	inactive
C=C(C)[C@H]1Cc2c(ccc3c2O[C@@H]2COc4cc(OC)c(OC)cc4[C@@H]2C3=O)O1	inactive
Cc1ccn2nc(S(=O)(=O)Nc3c(F)cccc3F)nc2n1	inactive
CN1COCN(Cc2cnc(Cl)s2)C1=N[N+](=O)[O-]	inactive
CCOP(=S)(OCC)Oc1ccc2c(C)c(Cl)c(=O)oc2c1	inactive
CCOP(=S)(OCC)SCCSCC	inactive
CNC(=O)Oc1cccc2c1OC(C)(C)O2	inactive
COP(=O)(OC)OC(Br)C(Cl)(Cl)Br (stereo not given)	inactive
COP(=O)(NC(C)=O)SC (stereo not given)	inactive
S=C1NCCN1	inactive
O=C(O)c1cc(Oc2ccc(C(F)(F)F)cc2Cl)ccc1[N+](=O)[O-]	inactive
CCCCOC(=O)c1ccccc1C(=O)O	inactive
CC1=NNC(=O)N(/N=C/c2cccnc2)C1	inactive
CCOP(=O)(NC(C)C)Oc1ccc(SC)c(C)c1 (stereo not given)	inactive
COc1cccc(C(=O)NN(C(=O)c2cc(C)cc(C)c2)C(C)(C)C)c1C	inactive
CNC(=O)ON=C(C)SC	inactive
CC(=NC#N)N(C)Cc1ccc(Cl)nc1	inactive
CCc1cnc(C2=NC(C)(C(C)C)C(=O)N2)c(C(=O)O)c1 (stereo not given)	inactive
